The values below come from the OligoGym collection.
Note: reference of the scale not given here.

One assay concerns the target EPHX2. The assay is described as follows: pooled miR-30 sensor sort-seq; sequence = guide strand. The note with it: shRNA.
Sequence TTTTATGGAGAAATTCTTGGGG registered a sensor-assay potency score (higher = more potent) of 0.765. Still for that read-out and setting: then TAGTGAATCCTTTCTTCCTGAG, with -0.285; and TATTCTTCTATTTCGGGAGGAG, with 0.331. For the sequence TCTGAAACCAGACTTCTTGAAC, the sensor-assay potency score (higher = more potent) is -0.948.

For a further assay, the target named is ERCC2. The description is as above. The following applies: shRNA.
For the sequence TGGAAGTCCAGGATCTTGGGGT, the sensor-assay potency score (higher = more potent) is 0.059. Sequence TGACAGACTGGAAACGCTCAAA displayed a sensor-assay potency score (higher = more potent) of -0.97. On to TTAGCAAGGAGGGTGAGCGGGG, for which the sensor-assay potency score (higher = more potent) is -1.04.

Consider TTCCCATCGACGTCCTTCCCAA, for which the sensor-assay potency score (higher = more potent) is -0.665. Turning to TGAATACACAAGTTTTTGCGGG, the sensor-assay potency score (higher = more potent) was determined as 0.0838. In turn, AACAGGGATACTGTCTTCCCGG gave a sensor-assay potency score (higher = more potent) of -1.06. Sequence TTTGATCCTGAGCACCGTCTTC returned a sensor-assay potency score (higher = more potent) of -1.12. Still for that read-out and setting: then TCGTCTGTCTCTTTGATCCTGA, with -0.221; and TCAATCTCTGGCACAGTTCTTG, with 0.0123; and TCTGGCACAGTTCTTGAGCAGT, with -0.9.

TTGCGCTGGATGCACACGCGCT yielded a sensor-assay potency score (higher = more potent) of -1.42. Same read-out and setting: for ATTCTCACGAATCTGGAACTGG the value was -0.416. For TTGAGCTCCCGCATGTAGGAGA, the sensor-assay potency score (higher = more potent) was -0.477. With TCGATGATGATGGTGAAGCCTT, the sensor-assay potency score (higher = more potent) is -1.27. For the sequence TGTAGGAGAACTGCTCGGGGTA, the sensor-assay potency score (higher = more potent) was -0.658. The sequence TATCGAGCAAGGAAGTATGGGC gave a sensor-assay potency score (higher = more potent) of 0.161. In the case of TTCAGCACAGAATCTGAGGGGC, the sensor-assay potency score (higher = more potent) was determined as 0.408. TTGAGCAGTAGATGAGTTTGGT gave a sensor-assay potency score (higher = more potent) of 0.18.

TTGAGCAACTTTCGAAGCTCTT registered a sensor-assay potency score (higher = more potent) of -0.541. In the case of TTGGGGTAGATGTCCAGCGGGG, the sensor-assay potency score (higher = more potent) was -1.14. TCGAAGCTCTTCAATCACCTTC came in with a sensor-assay potency score (higher = more potent) of 0.181.

TAGCTATAAACCACCACATTGG yielded a sensor-assay potency score (higher = more potent) of -1.42. In turn, TCAAATTCCTCATAGAATCGGC registered a sensor-assay potency score (higher = more potent) of -0.0111.

In the case of TAGAAGTTGAGCAACTTTCGAA, the sensor-assay potency score (higher = more potent) stood at 0.118.
